# SARS PLpro yeast: inhibitors of SARS-CoV papain-like protease in yeast. 330,000 tested, 0.19% active. S. cerevisiae expressing SARS-CoV PLpro, growth rescue. Potency, µM (top dose mostly 32.9 µM), actives largely listed as activators; calls by dose curve; further: nearly all actives have a fitted effect of over 55% in size
# Pf growth 96h: inhibits malaria parasite growth, 96 h. Potency, µM (titrated, usually from 28.7 µM), most hits filed as inhibitors. 320,000 tested, 6.9% active. AID 504834. P. falciparum luciferase reporter growth, 96 h
#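 Infected RBCs, 2% Hct / 0.05% parasitemia final; luciferase-reporter P. falciparum; cpd 96 h, 37 C, 5% CO2; luciferase detection reagent; luminescence.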
# Pf growth 48h: P. falciparum growth inhibition at 48 hours (one generation); P. falciparum luciferase growth in erythrocytes, 48 h; Potency, µM (series often up to 28.7 µM), usual class: inhibitors; 310,000 tested, 5.9% active; AID 504832
#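 Here the parasites carry a stable luciferase gene and grow inside erythrocytes in Albumax-based RPMI medium with compound for one erythrocytic cycle. Activity is scored as loss of luminescent signal.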
# Shiga inhibitor: Shiga toxin inhibition; 290,000 tested, 9.2% active; Vero cells, Shiga toxin protein synthesis inhibition reporter; inhibition, % at 38.7 µM; in the data active means inhibition mostly above about 28%, no sharp cut-off; inactive means mostly below about 43%
# NS1 inh: blocks influenza NS1 protein function. Potency, µM (series often up to 46.1 µM). 270,000 tested, 0.4% active. AID 2326; calls by dose curve; further: actives are rising curves; nearly all actives have a fitted effect of over 50% in size
#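 Compounds were scored for reversing the slow growth caused by influenza A NS1 in S. cerevisiae, measured by optical density at 600 nm. Assay medium contained 2% galactose at pH 6.0; NS1-free yeast of the same strain were the positive control.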
# Cycloheximide cs: affects cycloheximide protein synthesis inhibition readout, counter-screen; cell reporter, cycloheximide protein synthesis inhibition counterscreen; max response, %; 300,000 tested, 12% active; AID 2314; in the data active means max response mostly above about 13%, no sharp cut-off; inactive means mostly below about 14%; further: read at 38.3 µM for the half of the compounds with a filed dose
# A number is an active result; i = inactive; ? = inconclusive; nt = no result shown; [ ] = remark or other dose. Compounds with a hit are over-represented: about 21% of the library has one in this group of screens. Unless noted, the call rests on the fitted dose curve; in most records, active means well fitted inhibition curve with a large enough effect; inconclusive means small, poorly fitted or top-dose-only effect, or another doubt; inactive means no such curve, though single readings can be large or run the other way.
SMILES,SARS PLpro yeast,Pf growth 96h,Pf growth 48h,Shiga inhibitor,NS1 inh,Cycloheximide cs
CCOC(=O)c1cccc(NC(=O)COc2nsnc2N2CCOCC2)c1,i,i,?,i,i,i
COc1ccc(OC)c(/C=N/NC(=O)c2[nH]ncc2Br)c1,i,i,i,72,i,43
Cc1ncoc1C(=O)N1CCc2c([nH]c3ccccc23)C1c1ccccc1F (centres undefined),i,i,?,i,i,i
COCCn1c(SCC(=O)Nc2cccc(S(N)(=O)=O)c2)nc2ccccc21,i,?,nt,i,i,i
Cc1ccc(S(=O)(=O)Nc2ccc(NS(=O)(=O)c3ccc(C)cc3)c3ncccc23)cc1,nt,nt,nt,i,nt,i
COc1ccc(NS(=O)(=O)c2ccc(C)c(C(=O)NC3CCN(Cc4ccccc4)CC3)c2)cc1,i,7.4µM,10µM,i,i,i
COc1ccc(CC(=O)Nc2nccs2)cc1OC,i,i,?,i,i,i
O=C1/C(=C/c2ccc(O)cc2)COc2ccccc21,i,i,i,45,i,29
Clc1nnc(N/N=C/c2ccccc2)c2ccccc12,i,i,nt,i,i,47.0
CCC(C)Sc1ccc(-c2nc3cnccn3c2NC2CCCCC2)cc1 (centres undefined),i,7.4µM,7.4µM,nt,nt,nt
Cc1ccc(NC(=O)c2cccc3c2C(=O)N(C2CCCCC2)C3)c(Cl)c1,i,4.7µM,?,i,i,i
O=C(NCCc1c[nH]c2ccccc12)c1ccc(S(=O)(=O)NCc2ccco2)cc1,i,i,i,i,i,16.1
Cc1c(OC(C)C(=O)NCc2ccncc2)ccc2c3c(c(=O)oc12)CCC3 (centres undefined),i,9.3µM,?,i,i,i
Cc1ccc(F)cc1CNC(=O)C1CCC(=O)N(CCc2ccccc2)C1 (centres undefined),i,i,i,i,i,i
COc1cccc(-n2c(SCC(=O)NCC3CCCO3)nc3c(c2=O)SCC3)c1 (centres undefined),i,i,i,i,i,i
CC1CCC(NC(=O)CNC(=O)c2cccs2)CC1 (centres undefined),i,i,i,116,i,45
Cc1cccc(/C=N/NC(=O)c2ccc(NC(=O)c3ccc(Cl)cc3)cc2)n1,i,i,i,i,i,11
CCOC(=O)c1c(-c2ccc(C)cc2)csc1NC1=NS(=O)(=O)c2ccccc21,i,i,i,i,i,i
CCC(C)(C)NC(=O)CN(C(=O)c1ccc(N2CCCC2)nc1)c1ccc(F)cc1,i,?,4.15µM,i,i,i
O=C(N/N=C/c1ccccc1)c1ccc(NC(=O)c2ccc(F)cc2)cc1,i,i,?,57.7,i,48.5
Sc1ccc2ccccc2c1CNCc1ccccc1,nt,nt,nt,nt,i,nt
CC(C)(C)OC(=O)NCCc1n[nH]c(=S)o1,i,?,i,i,i,i
CSCC[C@H](N)C(=O)N[C@@H](C)C(=O)NCC(=O)N[C@@H](CCCN=C(N)N)C(=O)N[C@@H](CO)C(=O)NCC(=O)N[C@@H](CC(=O)O)C(=O)N[C@@H](CO)C(=O)N[C@@H](CC(=O)O)C(=O)N[C@@H](CCC(=O)O)C(=O)N[C@@H](CC(=O)O)C(=O)N[C@@H](CC(C)C)C(=O)N[C@@H](CC(C)C)C(=O)N[C@@H](CCCCN)C(=O)N[C@@H](C)C(=O)N[C@H](C(=O)O)C(C)C,nt,nt,nt,i,nt,i
c1ccc(CSCc2cn3ccccc3n2)cc1,i,i,i,112,nt,47
CCCCNc1c(-c2ccc(SC3CCCCC3)cc2)nc2cnccn12,i,nt,nt,nt,nt,nt
SMILES,SARS PLpro yeast,Pf growth 96h,Pf growth 48h,Shiga inhibitor,NS1 inh,Cycloheximide cs
CCCNC(=O)c1cc(-c2ccc(O)cc2)on1,nt,nt,nt,nt,i,nt
CC1(C)Cc2cccc(OCC(=O)NCc3ccccc3F)c2O1,i,?,?,nt,nt,nt
COc1ccc(N2CC(O)=C(c3nc(-c4ccccc4)cs3)C2=N)cc1,i,0.47µM,?,i,i,i
Cc1cc(NC(=O)Cc2csc(-c3ccccc3)n2)ccc1Br,i,i,i,i,i,i
O=C1ON=C(c2ccccc2[N+](=O)[O-])/C1=C/c1cccc([N+](=O)[O-])c1O,i,?,i,nt,nt,nt
O=C(NCCN1CCOCC1)c1cc(-c2ccco2)on1,i,i,i,30.9,i,i
CN1CCN(CCCNC(=O)c2ccc3c(=O)n(CCc4ccccc4)c(=O)[nH]c3c2)CC1,i,i,?,i,i,i
COc1ccc(C(=O)COC(=O)c2cccnc2Cl)c(OC)c1,i,i,i,72,nt,38
N/C(CS(=O)(=O)c1ccccn1)=N\OC(=O)c1ccc(Cl)cc1,i,i,i,i,i,26
CC(=O)c1cccc(NC(=O)c2csc3c2CCCCC3)c1,i,?,i,55,nt,37
O=C(CCc1ccccc1)Nc1ccc(NC(=O)c2ccco2)cc1,i,i,i,i,i,i
Cc1cc(C)cc(N(C(=O)CNC(=O)c2ccco2)C(C(=O)NC2CCCCC2)c2cccnc2)c1 (centres undefined),i,i,?,i,i,i
COc1ccc(CNC(=O)c2ccc(Cn3nc(C)c([N+](=O)[O-])c3C)o2)cc1,i,i,?,i,i,i
C#Cc1ccc([C@H]2C=C(C(=O)N3CCOCC3)O[C@@H](OCc3ccc(CO)cc3)C2)cc1,i,?,?,i,i,i
O=C(CCNC(=O)c1ccc(Br)cc1)NNC(=O)c1ccccc1,i,nt,nt,nt,nt,nt
Cc1cc(C)nc(SCC(=O)Nc2ccccc2[N+](=O)[O-])n1,i,i,i,i,i,i
Cc1cccc(C)c1OCC(=O)N[C@@H](Cc1ccccc1)[C@@H](O)C[C@H](Cc1ccccc1)NC(=O)[C@H](C(C)C)N1CCCNC1=O,nt,6.7µM,3.4µM,nt,nt,nt
Cc1cc2cc(CNC(=O)c3ccc4c(c3)OCO4)ccc2[nH]1,i,i,i,i,i,20
CCN1CCCC1CNC(=O)CCc1nnc(CCC2CCCCC2)o1 (centres undefined),i,i,i,i,i,i
Cc1nnsc1C(=O)N/N=C/c1ccc(OC(F)(F)F)cc1,i,i,?,64,nt,23
O=C(N/N=C/c1ccc(Br)s1)c1cccs1,i,i,?,80,i,48
Cc1c(OC(C)C(=O)NCC(O)c2ccccc2)ccc2c3c(c(=O)oc12)CCC3 (centres undefined),i,10µM,13µM,i,i,i
CC(C)Oc1cc(O)c2c(=O)c(-c3ccc(O)cc3)coc2c1,i,2.94µM,i,82.0,i,30.3
O=C(N/N=C/c1cccs1)c1ccc2c(c1)OCO2,i,i,i,i,i,25.0
OC1c2ccccc2N=C2CCCN21 (centres undefined),nt,nt,nt,i,nt,i
COc1ccc(N(CC(=O)Nc2ccc3c(c2)OCCO3)S(=O)(=O)c2c(C)noc2C)cc1,i,i,?,i,?,10.8
COc1cc2[nH]c3ccccc3c2cc1C,i,i,i,69,i,53
COCCCNC(=S)NCCc1ccc(F)cc1,i,i,i,44.6,nt,i
C=CCNC(=S)Nc1sc2c(c1C#N)CCCC2,i,?,i,i,i,23
